# Laboratory results reported in PubChem BioAssay AID602197 (NMMLSC, 2012).
# The other results are listed elsewhere or left out. Values without a mark were called inactive. Active and inactive are the calls of the source. Cut-off read from the data, not from the text of the source: active = response above about 24%; inactive = the rest.
# Experiment: yeast V-ATPase proton pumping modulators, confirmation, S. cerevisiae, pH-sensitive GFP, second cherry-pick (AID 602197);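 note: plate controls were vehicle wells for no effect and positive control wells for full effect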
# Settings: S. cerevisiae pHLuorin cytosolic pH, V-ATPase proton transport; at 10 µM; hits give high values
row,Compound,response
1,OCc1nc(CO)n(Cc2ccccc2)n1,-7.16%
2,COc1ccccc1CNC(=O)COC(=O)c1sc(C)nc1C,1.62%
3,CCCCNc1ccc(C(=O)Nc2cccc(C)n2)cc1[N+](=O)[O-],2.43%
4,CCC(=O)c1ccc(OCC(=O)Nc2ccc(N3CCCCC3)cc2)cc1,-1.55%
5,CC1=NOC(=O)/C1=C\c1ccccc1,30.5% (active)
6,CNC(=O)c1csc(Cc2c(Cl)sc3ccc(Cl)cc23)n1,2.33%
7,Cc1occc1C(=O)Nc1nnc(C2CCCCC2)s1,3.1%
8,CCOc1ccc(CCNC(=O)C2=C(C)C(=O)OC23CCC(C)CC3)cc1OCC (centres undefined),5.21%
9,O=C1Oc2ccccc2C(=O)/C1=C/c1ccccc1O,91.4% (active)
10,Cc1cc(OC(=O)c2ccccc2)c([N+](=O)[O-])c(=O)[nH]1,1.38%
11,COc1ccc(C(=O)N(Cc2ccccc2)c2ccc(C)cc2)cc1S(=O)(=O)N1CCOCC1,-6.57%
12,Cc1ccc2nc(-c3ccncc3)cc(C(=O)Nc3ccc(OC(F)F)cc3)c2c1,2.3%
13,CC1=NN(c2ccc(Cl)c(C(=O)O)c2)C(=O)/C1=C/c1ccc(-c2ccccc2[N+](=O)[O-])o1,1.31%
14,COc1cc2c(cc1/C=C1/NC(=O)N(c3ccccc3)C1=O)OCO2,-0.72%
15,CC(=O)N1CCC(N(C(=O)Nc2ccc(Cl)cc2)C(C)C)CC1,2.59%
16,O=C(NCC1CCCCC1)c1cc(S(=O)(=O)N2CCCCC2)ccc1N1CCOCC1,-0.11%
17,Cc1ccnc(SCC(=O)Nc2cccc(S(=O)(=O)N3CCOCC3)c2)n1,0.72%
18,O=S1(=O)C=C(SCCN2CCCC2)c2ccccc21,-0.88%
19,O=C(COC(=O)c1ccccc1Br)Nc1nnc(-c2ccccc2)o1,3.01%
20,O=C(NC1CCN(Cc2ccccc2)CC1)c1cc(Br)c(Br)[nH]1,2.14%
21,COC(=O)c1cc(Oc2ccc(S(=O)(=O)N3CCOCC3)cc2[N+](=O)[O-])cc(C(=O)OC)c1,0.18%
22,Cc1ccc(C(=O)Nc2nc3ccc(Cl)cc3s2)o1,-0.02%
23,COC(=O)COc1ccc2c(=O)c(Oc3ccccc3Br)coc2c1,-1.59%
24,CCOC(=O)N1CCN(CC(=O)n2c(C)c(C)c3ccccc32)CC1,1.66%
